A short description of assay [1]: qHTS assay to identify small molecule agonists of the vitamin D receptor (VDR) signaling pathway - cell viability counter screen (AID 743224; active means well fitted curve in the direction sought with a large enough effect in the repeat runs; an effect the other way counts as inactive or inconclusive; further: nearly all actives have a fitted effect of over 50% in size; further: potency means the concentration at half of the fitted maximal effect; on activity change, negative = cytotoxicity: series mostly up to about 63 µM; on the % scale 0 is the no-effect control and ±100 the full control effect). In outline: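 VDR-bla cell line, quantitative HTS format; 16 h compound incubation (37C, 5% CO2); ATP-based CellTiter-Glo luminescence measured in the reporter assay wells.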
(In general: Quantitative high-throughput screening tests each substance at several concentrations.)

Assay [2] is described as follows: qHTS assay to identify small molecule antagonists of the vitamin D receptor (VDR) signaling pathway - cell viability counter screen (AID 743225; active means well fitted curve in the direction sought with a large enough effect in the repeat runs; an effect the other way counts as inactive or inconclusive; further: nearly all actives have a fitted effect of over 50% in size; further: potency means the concentration at half of the fitted maximal effect; on viability change, negative = cytotoxic: on the % scale 0 is the no-effect control and ±100 the full control effect). In outline:
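Read-out: CellTiter-Glo luminescence measured 30 min after reagent addition at room temperature. Cells were VDR-bla HEK 293T exposed 16 h at 37C, 5% CO2, to compound with 3 nM final calcitriol agonist.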

Assay [3] is described as follows: qHTS assay to identify small molecule agonists of the NFkB signaling pathway - cell viability counter screen (AID 1159515). Further: nearly all actives have a fitted effect of over 55% in size. Further: potency means the concentration at half of the fitted maximal effect. On activity, negative = cytotoxic: series mostly up to about 61 µM; on the % scale 0 is the no-effect control and ±100 the full control effect. In outline:
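Viability in NFkB-bla ME-180 cells was measured by CellTiter-Glo luminescence, 30 min room temperature, in wells already treated 5 hr with compounds and read for reporter FRET.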

The nature of assay [4]: qHTS assay to identify small molecule agonists of the endoplasmic reticulum stress response signaling pathway - cell viability counter screen (AID 1159517). Further: nearly all actives have a fitted effect of over 50% in size. Further: potency means the concentration at half of the fitted maximal effect. The gist of the method:
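Luminescence readout: CellTiter-Glo, 30 min RT, same wells as the ESRE-bla reporter read. HeLa ESRE-bla, 1,500 cells/well, o/n 37 C; cpd 5 hr 37 C/5% CO2.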

The nature of assay [5]: qHTS assay to identify small molecule antagonists of the retinoid-related orphan receptor gamma (ROR-gamma) signaling pathway - cell viability counter screen (AID 1159520; active means well fitted curve in the direction sought with a large enough effect in the repeat runs; an effect the other way counts as inactive or inconclusive; further: nearly all actives have a fitted effect of over 50% in size; further: potency means the concentration at half of the fitted maximal effect). In outline: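 Tet-on ROR gamma CHO cells (1,000/well) were plated 4 hr, given compounds in DMSO for 2 hr at 37 C, then induced with 1 uM final doxycycline for 16 hr. Viability was read as ATP by CellTiter-Glo luminescence after 30 min.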

For assay [6], the target named is Nuclear receptor ROR-gamma (Homo sapiens) (UniProt P51449). Put plainly: qHTS assay to identify small molecule antagonists of the retinoid-related orphan receptor gamma (ROR-gamma) signaling pathway (AID 1159521; active means well fitted curve in the direction sought with a large enough effect in the repeat runs; an effect the other way counts as inactive or inconclusive; further: nearly all actives have a fitted effect of over 50% in size; further: potency means the concentration at half of the fitted maximal effect). In outline:
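CHO Tet-on RORγ, RORE-luc reporter. Cpd 2 h pre-incubation, then dox hyclate 1 uM final, 16 h, 37 C/5% CO2. ONE-Glo luminescence; decrease = antagonist.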

Assay [7] can be described thus: qHTS assay to identify small molecule agonists of the AP-1 signaling pathway - cell viability counter screen (AID 1159525). Further: nearly all actives have a fitted effect of over 55% in size. Further: potency means the concentration at half of the fitted maximal effect. In outline:
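ME-180 AP-1-bla, 2500 cells/well, Opti-MEM + 0.5% dialyzed FBS; overnight 37 °C; cpd 15-pt titration, 5 h 37 °C; CellTiter-Glo 30 min RT; luminescence read; normalised to TOAB and DMSO controls.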

In assay [8] the target is Retinoic acid receptor RXR-alpha (Homo sapiens) (UniProt P19793). Put plainly: qHTS assay to identify small molecule agonists of the RXR signaling pathway (AID 1159527). Further: on the % scale 0 is the no-effect control and ±100 the full control effect; nearly all actives have a fitted effect of over 35% in size. The gist of the method:
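Read-out: beta-lactamase FRET ratio (405 nm excitation, 460 and 530 nm emission) after 2 hr substrate loading at room temperature. Cells were RXR-alpha-UAS-bla HEK 293T treated with compounds for 16 hr in 2% charcoal-stripped FBS medium.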

Assay [9] can be described thus: qHTS assay to identify small molecule agonists of the AP-1 signaling pathway (AID 1159526). Further: on the % scale 0 is the no-effect control and ±100 the full control effect.

Structures are written as SMILES. Values joined by “and” are separate entries in the source; they are usually repeats but may differ in a detail not shown here. Equal entries are not always repeated. Results filed as inconclusive are left out. A number with no mark means an inactive call. Active and inactive are the calls of the source. Unless noted, the call rests on the fitted dose curve.

Retinoic acid receptor RXR-alpha (Homo sapiens), sequence (P19793 whole entry, looked up): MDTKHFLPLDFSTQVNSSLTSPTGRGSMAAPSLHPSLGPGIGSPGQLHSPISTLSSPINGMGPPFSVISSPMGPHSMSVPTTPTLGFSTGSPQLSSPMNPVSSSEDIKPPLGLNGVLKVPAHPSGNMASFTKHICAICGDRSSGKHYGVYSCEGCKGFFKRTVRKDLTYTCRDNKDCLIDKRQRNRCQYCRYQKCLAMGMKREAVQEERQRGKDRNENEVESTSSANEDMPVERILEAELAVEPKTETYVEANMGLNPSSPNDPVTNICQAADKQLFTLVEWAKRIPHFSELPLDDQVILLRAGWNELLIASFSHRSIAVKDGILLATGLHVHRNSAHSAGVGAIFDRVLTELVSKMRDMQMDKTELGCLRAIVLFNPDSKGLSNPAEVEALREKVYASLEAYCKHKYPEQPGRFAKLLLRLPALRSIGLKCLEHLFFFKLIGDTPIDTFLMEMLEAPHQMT

Consider `CN1C(=O)[C@@H](NC(=O)c2cc3ccccc3[nH]2)N=C(c2ccccc2)c2ccccc21`, for which the Potency entry in [1], in [2], in [3], in assay [4], in assay [5] and in assay [6] was “inactive” in each case. In addition, in [7], the Potency entry is “inactive”.
In the case of `CC(=O)[O][Sn]([c]1ccccc1)([c]1ccccc1)[c]1ccccc1`, the Potency is 0.0871 µM (active) in assay [1]; 0.219 µM (active) in assay [2]; 2.45 µM (active) in assay [3]; 13.8 µM (active) in [4]; 0.0969 µM (active) in assay [5]; 0.0243 µM (active) in assay [6]. The Potency in [7] was 3.89 µM (active).
As to `CC(C)C(Nc1ccc(C(F)(F)F)cc1Cl)C(=O)OC(C#N)c1cccc(Oc2ccccc2)c1` (stereo unspecified), the Potency result in assay [1], in assay [2], in assay [3], in [4], in assay [5] and in assay [6] was “inactive” each time. The Potency entry in assay [7] and in assay [8] was “inactive” each time.
In the case of `O=[N+]([O-])c1ccc(Cl)c(Cl)c1Cl`, the Potency entry in assay [1], in assay [2], in [3], in assay [4], in assay [5] and in [6] was “inactive” in each case. Further, the Potency result in assay [7] was “inactive”.
As to `CC1(C)[C@H](/C=C2\CCSC2=O)[C@@H]1C(=O)OCc1coc(Cc2ccccc2)c1`, the Potency entry in assay [1], in [3], in [4], in assay [5], in assay [7] and in [8] was “inactive” in each case. In addition, the Potency in [6] was 27.3 µM (active).
In the case of `Oc1cc(Cl)c(Cl)c(Cl)c1Cl`, the figures for the Potency in assay [1], in assay [5] and in assay [6] were 24 µM (active), 53.2 µM (active) and 23.8 µM (active), respectively. Also, the Potency result in assay [3], in assay [4] and in assay [7] was “inactive” each time.
Take `Brc1ccc(Oc2ccc(Br)cc2Br)c(Br)c1`: the Potency result in [2], in assay [3], in assay [4], in [5], in assay [6] and in assay [7] was “inactive” each time. The Potency entry in assay [9] and in assay [8] was “inactive” throughout.
Turning to `Cc1ccc([N+](=O)[O-])[c]2c1[O][Hg]2`, the Potency in assay [1] was 3.76 µM (active); in [2] it was 3.01 µM (active); in assay [3], 6.01 µM (active); in [4], 23.9 µM (active); in assay [5] it was 1.19 µM (active); in assay [6], 0.376 µM (active). For the same compound, the Potency in [7] was 6.01 µM (active).
As for `CN1CCc2cc3c(cc2C1O)OCO3` (stereo unspecified), the Potency result in assay [1], in [2], in assay [3], in [4], in assay [5] and in [6] was “inactive” in each case. The Potency result in [7] and in [9] was “inactive” throughout.
Consider `c1ccc(N=NNc2ccccc2)cc1`, for which the Potency result in assay [3], in assay [4], in assay [5], in [6], in assay [7] and in assay [8] was “inactive” throughout.
For the compound `CC[C@H](C)[C@H]1O[C@]2(C=C[C@@H]1C)C[C@@H]1C[C@@H](C/C=C(\C)[C@@H](O[C@H]3C[C@H](OC)[C@@H](O[C@H]4C[C@H](OC)[C@@H](NC)[C@H](C)O4)[C@H](C)O3)[C@@H](C)/C=C/C=C3\CO[C@@H]4[C@H](O)C(C)=C[C@@H](C(=O)O1)[C@]34O)O2`, the Potency was 3.09 µM (active) in assay [1]; 4.36 µM (active) in [2]; 34.7 µM (active) in assay [3]; 19.5 µM (active) in assay [4]; 13.7 µM (active) in assay [5]; 3.86 µM (active) in assay [6]. Moreover, the Potency in assay [7] is 13.8 µM (active).
With `O=C1C[C@@H]2OCC=C3CN4CC[C@]56c7ccccc7N1[C@H]5[C@H]2[C@H]3C[C@H]46`, the Potency result in assay [1], in [2], in assay [3], in assay [4], in assay [5] and in assay [6] was “inactive” throughout. Besides, the Potency entry in assay [7] and in [9] was “inactive” each time.
For `O=S1OCC2C(CO1)C1(Cl)C(Cl)=C(Cl)C2(Cl)C1(Cl)Cl` (stereo unspecified), the Potency in [1] was 38.9 µM (active); in assay [3] it was 55 µM (active); in assay [4], 55 µM (active); in [5], 54.5 µM (active); in assay [6], 43.3 µM (active) and 61.1 µM (active); in assay [7], 38.9 µM (active) and 48.9 µM (active). Further, in assay [2], the Potency result is “inactive”.
Turning to `CC(C)=CC1C(C(=O)OC(C#N)c2cccc(Oc3ccccc3)c2)C1(C)C` (stereo unspecified), the Potency entry in assay [1], in assay [3], in assay [4], in assay [5], in assay [6] and in [7] was “inactive” in each case. For the same compound, in [9], the Potency entry is “inactive”.
As to `CCC(C)Nc1c([N+](=O)[O-])cc(C(C)(C)C)cc1[N+](=O)[O-]` (stereo unspecified), the Potency entry in assay [2], in [3], in assay [4], in assay [5], in [6] and in assay [7] was “inactive” each time. The Potency entry in assay [9] was “inactive”.
In the case of `Cc1ccccc1OP(=O)(Oc1ccccc1C)Oc1ccccc1C`, the Potency entry in assay [2], in assay [3], in assay [4] and in assay [7] was “inactive” each time. In addition, in [6], the Potency is 54.7 µM (active).
For `Nc1nc(N)nc(Cl)n1`, the Potency entry in assay [1], in [2], in [3], in assay [5], in [6] and in [7] was “inactive” each time. For the same compound, the Potency result in [9] and in assay [8] was “inactive” throughout.
For `[F][Sn]([c]1ccccc1)([c]1ccccc1)[c]1ccccc1`, the Potency is 0.49 µM (active) in assay [1]; 0.692 µM (active) in assay [2]; 7.76 µM (active) in assay [3]; 5.49 µM (active) in assay [4]; 0.273 µM (active) in assay [6]; 7.76 µM (active) in assay [7].
On to `CN1[C@@H]2CC[C@H]1CC(O)C2` (stereo partly specified), for which the Potency result in assay [1], in [2], in [3], in [4], in assay [5] and in assay [7] was “inactive” in each case. In addition, the Potency entry in assay [9] is “inactive”.
For the compound `Oc1ccc([C@H]2CNCc3c2ccc(O)c3O)cc1O`, the Potency entry in assay [1], in [2], in assay [3], in assay [4], in assay [7] and in assay [9] was “inactive” in each case.
In the case of `Clc1c(Cl)c(Cl)c(Cl)c(Cl)c1Cl`, the activity change, negative = cytotoxicity in [1] is 2.99% [at 5.95 µM]. The results for the viability change, negative = cytotoxic in assay [2] and in assay [7] were -2.04% [at 6.95 µM] and 5.85% [at 6.97 µM], respectively. Further, the activity, negative = cytotoxic in assay [3] was 7.25% [at 6.95 µM]. Also, in assay [5], the activity, negative = cytotoxicity is 5.16% [at 8.39 µM]. Further, the activity change, negative = inhibition in assay [6] was 5.22% [at 8.39 µM]. In assay [9], the activation was -2.52% [at 6.97 µM].
Regarding `CNC(=O)CSP(=O)(OC)OC`, the Potency result in assay [1], in assay [2], in [3], in [4], in [5] and in [7] was “inactive” each time. For the same compound, in assay [9], the Potency result is “inactive”.
Turning to `N#Cc1sc2c(=O)c3ccccc3c(=O)c=2sc1C#N`, the Potency is 4.9 µM (active) in assay [1]; 11 µM (active) in assay [2]; 1.95 µM (active) in assay [3]; 6.92 µM (active) in assay [4]; 13.7 µM (active) in assay [6]; 0.389 µM (active) in assay [7].
`CC(C)N(C(=O)CCl)c1ccccc1`: the Potency result in assay [1], in assay [2], in assay [3], in [4], in assay [7] and in assay [9] was “inactive” each time. Further, in assay [5], the Potency is 27.3 µM (active) and 30.6 µM (active).

The values above are taken from PubChem BioAssay (Tox21).
